An excerpt weighted towards active compounds, which were near 2.4% of everything screened.
D2 antagonist: antagonizes the human D2 dopamine receptor; HEK293 TREx D2 cells, calcium flux, dopamine EC80; P14416; inhibition, % at 10 µM; 340,000 tested, 2% active; in the data active means inhibition above about 30%; inactive means below that, where a call was filed
Target sequence (P14416 whole entry, looked up): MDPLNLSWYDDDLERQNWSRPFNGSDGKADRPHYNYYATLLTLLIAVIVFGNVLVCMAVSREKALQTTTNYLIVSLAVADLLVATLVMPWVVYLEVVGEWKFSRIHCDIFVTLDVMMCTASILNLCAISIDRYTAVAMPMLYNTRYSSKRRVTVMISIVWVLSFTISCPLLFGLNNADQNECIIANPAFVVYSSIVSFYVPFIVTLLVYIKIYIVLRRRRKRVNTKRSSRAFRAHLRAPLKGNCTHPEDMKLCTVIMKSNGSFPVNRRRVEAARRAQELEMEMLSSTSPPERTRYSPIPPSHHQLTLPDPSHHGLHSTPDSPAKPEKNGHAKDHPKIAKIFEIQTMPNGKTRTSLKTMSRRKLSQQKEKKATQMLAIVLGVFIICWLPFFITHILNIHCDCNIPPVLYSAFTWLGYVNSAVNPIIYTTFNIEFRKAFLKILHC
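In this primary screen, negative modulation is detected by tracking calcium flux after an EC80 dopamine challenge in inducible HEK293 T-REx D2 cells preexposed to test compound for 180 s.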
D2 ag-1: activates the human D2 dopamine receptor | activation, % at 2 µM | P14416 | AID 485358 | HEK293 T-REx D2 cells, calcium flux agonist mode | 340,000 tested, 0.53% active;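 active means activation over 3 SD above normal in the single-dose calcium agonist read, cut at about 30% in these data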
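Agonism is scored from calcium flux in a force-coupled, inducible HEK293 cell line expressing D2, read kinetically for 180 s after compound addition against dopamine controls.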
D2 ag-2: human D2 receptor agonism in beta-arrestin assay | activation, % (test concentration not listed) | DiscoveRx PathHunter D2 beta-arrestin, luminescence, 90 min; 100% = 57 uM dopamine signal | P14416 | 360,000 tested, 0.084% active; in the data active means activation above about 40%; inconclusive means between about 15% and that limit
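DiscoveRx PathHunter D2 beta-arrestin cells (2,100/well) attached overnight, then compound-stimulated 90 min at 37 C in HBSS/10 mM HEPES/0.1% Tween-20 buffer; beta-galactosidase complementation read by luminescence after 1 h at ambient temperature. Dopamine 57 uM final (EC100) as control.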
D2 PAM-1: positive allosteric modulators of human D2 dopamine receptor. potentiation, % at 10 µM. 340,000 tested, 0.34% active. AID 485347. HEK293 T-REx D2, calcium flux, EC20 dopamine potentiation;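 active means potentiation over 3 SD above the plate norm, cut at about 30% in these data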
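Primary screen. Calcium kinetics in induced HEK293 T-REx D2 cells: compound pre-addition 180 s, EC20 dopamine, 180 s more.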
D2 PAM-2: potentiates the human D2 dopamine receptor allosterically; P14416; DiscoveRx D2 beta-arrestin cells, luminescence, 90 min; 100% = 57 uM dopamine signal; potentiation, % (concentration not given with the values); 360,000 tested, 0.23% active; AID 624464; in the data active means potentiation above about 50%; inconclusive means mostly about 30% to 49%
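D2 cells co-treated with compound plus 50 nM dopamine (EC20) for 90 min at 37 deg C to detect potentiation. Beta-arrestin recruitment was read as enzyme-fragment luminescence after 1 h at ambient temperature. Full response was set by 57 uM dopamine.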
Of the large screens only hits and unclear results are named; the others gave an inactive call.

CSC1=C(C#N)C(c2ccccc2)C(C(C)=O)=C(C)N1 (stereo unspecified)	none
Cc1ccccc1-n1ncc2c([N+](=O)[O-])cc([N+](=O)[O-])cc21	D2 PAM-2 83
COc1ccc(NC(=O)C2CCN(C3=NS(=O)(=O)C(c4ccc(C)c(C)c4)=C3C)CC2)c(OC)c1	none (no result: D2 antagonist, D2 ag-2, D2 PAM-1, D2 PAM-2)
CCOC(=O)c1nccnc1C(=O)Nc1cccc(C(F)(F)F)c1	D2 antagonist 32
CCCOc1ccc(C(=O)NCC(c2cccs2)N(C)C)cc1 (stereo unspecified)	none
COc1ccc(-n2nc([N+](=O)[O-])c(=NCc3ccc4c(c3)OCO4)n2O)cc1	D2 ag-2 inconclusive, D2 PAM-2 122
CCCNC(=O)CSc1nc2ccc(OCC)cc2s1	D2 antagonist 35.2
Cc1ccc(NC(=O)C(C)OC(=O)Cn2cnc3ccccc3c2=O)cc1 (stereo unspecified)	none
CN1C(=O)C2(C(C#N)=C(N)N(c3cc(Cl)cc(Cl)c3)C3=C2C(=O)CC(C)(C)C3)c2ccccc21 (stereo unspecified)	D2 antagonist 33
Nc1ccc(-c2nc3ccc(-c4nc5ccccc5o4)cc3[nH]2)cc1	D2 PAM-2 65
CCCCN(C)CCN1C(=O)C2C(C(=O)Nc3cccc(OC)c3)C3C=CC2(O3)C1C(=O)NC1CCCCC1C (stereo unspecified)	none
CCC(NC(=O)c1ccc([N+](=O)[O-])cc1[N+](=O)[O-])c1ccccc1 (stereo unspecified)	D2 PAM-2 74
O=C(COc1ccc(F)cc1)OCc1cc(=O)n2nc(C3CC3)sc2n1	none (no result: D2 antagonist, D2 ag-2, D2 PAM-2)
Fc1ccc(-c2csc(=S)[nH]2)cc1	D2 antagonist 31.0
CC1CC(C)CN(S(=O)(=O)c2ccc(NC(=O)C3CSC4(C)CCC(=O)N34)cc2)C1 (stereo unspecified)	D2 PAM-1 30.3
O=C(NCCC(=O)N(Cc1ccco1)Cc1cccs1)c1ccc(Br)cc1	D2 antagonist 41.3
CC(C)n1cc(C(=O)c2ccccc2O)cc(C#N)c1=O	none
COc1cccc(N2CCN(CC(=O)Nc3nnc(-c4ccccc4)s3)CC2)c1	none
CCc1ccc(-c2nc(-c3cc4ccccc4oc3=O)sc2C)cc1	none (no result: D2 antagonist, D2 ag-2, D2 PAM-2)
CC(C)NC(=O)c1sc2ncccc2c1-n1cccc1	none (no result: D2 antagonist, D2 ag-2, D2 PAM-2)
Cc1cc(NC(=O)c2ccccc2)ncc1NC(=O)c1cccs1	D2 antagonist 36
Cc1cccnc1NC(=O)c1ccc(Cl)c(S(=O)(=O)N2CCCCCC2)c1	D2 antagonist 56
CC(NC(=O)C1CCN(C(=O)c2ccc(F)cc2)CC1)c1ccc(-n2ccnc2)cc1 (stereo unspecified)	D2 antagonist 31.0
CN(Cc1ccccc1)C(=O)c1ccccc1NC(=O)c1ccco1	D2 antagonist 31.2
O=C(NCc1cccnc1)c1cn(-c2ccccc2)nc1-c1ccccc1	D2 antagonist 44
Cc1cccc(OCCOCCSc2ncccn2)c1	none
Cn1c(SCC(=O)Nc2ccc(Cl)cc2F)nnc1-c1ccco1	D2 antagonist 40.4
Cc1cccc(C)c1NC(=O)c1oc2c(c1C)-c1nn(Cc3ccccc3)cc1CC2	none (no result: D2 antagonist, D2 ag-2, D2 PAM-2)
CCCCNCCCOc1cc(Cl)ccc1Cl	D2 antagonist 56.0
C/C(=N\NC=O)c1ccncc1	D2 PAM-1 30.1
CCN1CCN(C(=O)c2ccc3c(c2)N(Cc2ccc(Cl)cc2)C(=O)c2ccccc2S3=O)CC1 (stereo unspecified)	none (no result: D2 antagonist, D2 ag-2, D2 PAM-2)
COc1cc(C2=NOC(C(=O)Nc3ccc4c(c3)OCO4)C2)cc(OC)c1OC (stereo unspecified)	none
O=C(N/N=C/c1cn(-c2ccccc2)nc1-c1cc2ccccc2o1)c1c[nH]c2ccccc12	D2 antagonist 34
Cc1ccc(CNC(=O)C(C)n2nc(C)n3c(cc4sccc43)c2=O)cc1 (stereo unspecified)	none (no result: D2 antagonist, D2 ag-2, D2 PAM-2)
CC1CCN(C(=O)CSc2c(C(C)C)cnc3c2c(=O)n(C)c(=O)n3C)CC1	none (no result: D2 antagonist, D2 ag-2, D2 PAM-2)
COc1ccc(-c2noc(CSc3nnc(Cc4ccccc4)n3-c3ccc(F)cc3)n2)cc1	none (no result: D2 antagonist, D2 ag-2, D2 PAM-2)
COc1cc(C)cc2oc(=O)c(CC(=O)N3CCN(C(=O)C4COc5ccccc5O4)CC3)c(C)c12 (stereo unspecified)	D2 antagonist 37
COc1ccccc1N(C)S(=O)(=O)c1ccc(C(=O)NCC(C)C)cc1	none
Cc1c(CC(=O)NCCc2ccccc2)c(=O)oc2c(C)c3occ(C(C)(C)C)c3cc12	none (no result: D2 antagonist, D2 ag-2, D2 PAM-1, D2 PAM-2)
Brc1ccccc1OCCCCCN1CCOCC1	D2 antagonist 36
COc1ccc(CC2(CO)CCN(Cc3cnn(-c4ccccc4OC)c3)CC2)cc1	D2 antagonist 79
O=C(Nc1ccc(-c2cc(C(F)(F)F)nn2-c2ccccc2)cc1)c1cccc(F)c1	none (no result: D2 antagonist, D2 ag-2, D2 PAM-2)
CC(=O)N1CCCc2cc(S(=O)(=O)NCc3ccc(OC(C)C)cc3)ccc21	none (no result: D2 antagonist, D2 ag-2, D2 PAM-2)
Cc1ccc(NC(=O)N2CCCc3ccccc32)cc1C	none
CN(C(=O)Nc1ccccc1)C1CCCc2ccccc21 (stereo unspecified)	D2 antagonist 30
Clc1ccccc1OCCCCN1CCCCC1	D2 antagonist 77
CCc1cc(C(=O)NCC(c2ccco2)N2CCCCC2)sc1C (stereo unspecified)	D2 antagonist 38.6
CCCCC[n+]1ccn(C2=C([O-])c3ccccc3C(=O)/C2=N\S(=O)(=O)c2ccc(Cl)cc2)c1	none
O=C(O)CCCn1cc(NC(=O)COc2ccc([N+](=O)[O-])cc2)cn1	D2 PAM-1 30.6
Cc1ccccc1NC(=O)CSC1=C(C#N)C(c2ccsc2)CC(=O)N1 (stereo unspecified)	D2 antagonist 37
COc1ccc(-c2onc3ccc(Br)cc23)cc1	D2 ag-2 inconclusive, D2 PAM-2 100
CC(NS(=O)(=O)c1ccc(OCC(=O)N2CCOCC2)cc1)c1ccccc1 (stereo unspecified)	D2 antagonist 31
OCc1cn(-c2ccccc2)nc1-c1cc2ccccc2o1	D2 antagonist 45
Cc1cc(NC(=O)C(C)SCC(=O)OC(C)C(=O)Nc2ccccc2C)no1 (stereo unspecified)	none
COc1ccc(NCC(=O)N/N=C/c2c(C)nn(Cc3ccccc3)c2Cl)cc1	D2 antagonist 31
CCN(C(=O)c1c(-c2ccccc2Cl)noc1C)C1CCCCC1	D2 PAM-1 47.1

Source: PubChem (National Center for Advancing Translational Sciences (NCATS))
